# Source: PubChem BioAssay (National Center for Advancing Translational Sciences (NCATS))
# Gal4-VP16 FLuc: Gal4-VP16 reporter inhibition counter-screen | Drosophila S2 Gal4-VP16 UAS-luciferase, luminescence, 20 h | Potency, µM (highest dose often 53.6 µM), without a hit: top-dose activity, negative = inhibition, usual class: inhibitors | hit rate 3.5% among 310,000 | AID 2546;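 also: Gal4-VP16 expression switched on by copper sulfate through the metallothionein promoter; potency is read from the fitted curve at half-maximal effect; nearly all actives have a fitted effect of over 50% in size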
# RORgamma inh: inhibitors of mouse ROR gamma transcriptional activity. Potency, µM (titrated, usually from 53.6 µM), inactives show at the top dose activity change, negative = inhibition, hits mostly inhibitors. P51450. AID 2551. hit rate 5.4% among 310,000. Drosophila S2 Gal4-RORgamma UAS-luciferase reporter, 20 h; also: potency is read from the fitted curve at half-maximal effect; nearly all actives have a fitted effect of over 60% in size
# Target sequence (P51450 whole entry, looked up, the tested form may be a part): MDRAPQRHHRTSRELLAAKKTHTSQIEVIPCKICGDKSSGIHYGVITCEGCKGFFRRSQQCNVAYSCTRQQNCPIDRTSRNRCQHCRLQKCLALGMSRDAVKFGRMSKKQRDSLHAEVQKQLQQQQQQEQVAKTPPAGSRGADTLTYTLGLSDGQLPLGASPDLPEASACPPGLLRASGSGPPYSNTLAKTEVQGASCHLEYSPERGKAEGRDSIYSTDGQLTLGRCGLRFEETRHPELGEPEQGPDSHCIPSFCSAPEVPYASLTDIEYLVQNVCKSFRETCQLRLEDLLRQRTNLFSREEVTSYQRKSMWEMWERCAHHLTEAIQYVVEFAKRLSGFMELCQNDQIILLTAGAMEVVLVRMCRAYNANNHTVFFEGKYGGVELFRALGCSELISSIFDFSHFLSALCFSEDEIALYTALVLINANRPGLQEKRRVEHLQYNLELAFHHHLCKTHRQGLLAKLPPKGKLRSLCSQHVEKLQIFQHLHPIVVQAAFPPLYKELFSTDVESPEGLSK
#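 A Gal4/UAS one-hybrid system in insect cells: metallothionein-promoter Gal4–ROR gamma fusion plus Photinus luciferase reporter. Copper sulfate 700 uM final, 20 hr ambient incubation, luminescent detection after 10 min with reagent.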
# LDHA block: LDHA (human) enzyme inhibition | purified LDHA, NADH/diaphorase-resazurin fluorescence; stronger effect = lower value | P00338 | hit rate 0.15% among 480,000 | activity change, % (values are at about 110 or 230 µM); in the data active = activity change below about -30%; inconclusive = mostly about -25% to -30%;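 also: plate controls were DMSO wells for no effect and wells without enzyme for full effect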
#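 Remaining NADH was detected by diaphorase (0.133 mg/mL) converting 37 µM resazurin to fluorescent resorufin, read at 0 and 20 minutes. The preceding 5-minute room-temperature reaction used 2 nM LDHA, 0.2 mM sodium pyruvate and 0.06 mM NADH at pH 7.4.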
# IL1B secr inh: inflammasome signaling inhibition, IL-1 beta readout; AID 743279; hit rate 4.7% among 360,000; activity change, % at 57.5 µM; THP-1 LPS/ATP IL-1B secretion, AlphaLISA, 16 h; stronger effect = lower value; in the data active = activity change below about -50%; inconclusive = mostly about -30% to -49%
#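 THP-1 cells pretreated 1 hr with compounds (up to 57.5 uM final), then stimulated with LPS (250 ng/mL final) plus ATP (1.25 mM final); secreted IL-1B measured by AlphaLISA after 16 hr, decreased signal indicating inhibition.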
# TDP1 cell CPT: DT40-hTDP1 cell growth loss with CPT; chicken DT40 Tdp1-/-;hTDP1 cells + 20 nM CPT, ATP luminescence, 48 h; Potency, µM (series often up to 46.2 µM), for the others: at the top dose activity change, negative = growth inhibition, hits mostly inhibitors; hit rate 12% among 420,000; AID 686979; also: potency is read from the fitted curve at half-maximal effect; nearly all actives have a fitted effect of over 55% in size
#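 Cell growth measured by CellTiter-Glo luminescence after a minimum 48 h, 37 C compound exposure with 20 nM CPT in Tdp1-knockout DT40 cells stably expressing hTDP1, seeded 400/well; qHTS titration format.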
# TDP1 cell noCPT: qHTS for Inhibitors of human tyrosyl-DNA phosphodiesterase 1 (TDP1): qHTS in cells in absence of CPT; DT40 Tdp1-/- hTDP1 cells, no CPT, ATP luminescence, 48 h; Potency, µM (series often up to 46.2 µM), for inactives: at the highest dose activity change, negative = growth inhibition, actives largely listed as inhibitors; hit rate 15% among 420,000; AID 686978, 2013; also: potency is read from the fitted curve at half-maximal effect; nearly all actives have a fitted effect of over 55% in size
#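 Stably hTDP1-transfected Tdp1-null chicken DT40 cells were treated with library compounds minus camptothecin and grown for at least 48 hr at 37 °C, after which cellular ATP was quantified by luminescence.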
# The depositor's hits bear a star; ? = inconclusive; / = not tested or not shown. The list is not random: actives were taken first. Their share in the collection is about 18%. Unless noted, calls follow the shape of the dose curve; as a rule, active = well fitted curve in the direction sought with a large enough effect; inconclusive = small, poorly fitted or top-dose-only effect, or another doubt; inactive = no such curve, though single readings can be large; an effect the other way counts as inactive or inconclusive. Unless noted, % is scaled to controls: 0 for no effect and ±100 for the full control effect.
SMILES,Gal4-VP16 FLuc,RORgamma inh,LDHA block,IL1B secr inh,TDP1 cell CPT,TDP1 cell noCPT
CCOC(=O)[C@@H]1[C@H]2COc3cc(OC)ccc3[C@@H]2N2C(=O)N(c3cccc(C)c3)C(=O)[C@]12C,/,/,-2,0,?,?
O=[N+]([O-])c1ccc(N2N=C(c3ccco3)CC2c2ccccc2)cc1 (configuration not stated),6%,33%,4,-55*,?,?
CC(Sc1nc2ccccc2[nH]1)C(=O)NC1(C#N)CCCCC1 (configuration not stated),/,/,0,/,/,/
Cc1ccc2c(c1)C1CN(C)CCC1N2C(=S)NC(=O)c1ccc(Cl)cc1Cl (configuration not stated),0.89µM*,0.28µM*,-10,3,?,?
Cc1cccc(N2C(=O)c3cccc4c(N)ccc(c34)C2=O)c1,-19%,0%,0,-58*,?,-26%
CN(C)C(=O)c1cccn1-c1ncc(C(F)(F)F)cc1Cl,-11%,6%,-8,35,2%,4%
O=C(CCc1ccc(S(=O)(=O)N2CCOCC2)cc1)Nc1nc(COc2ccccc2)cs1,?,-39%,-2,?,15µM*,?
O=C(Cc1ccccc1)NC(=S)Nc1ccc2oc(-c3ccccc3)nc2c1,7.1µM*,7.1µM*,/,/,/,/
NC(Cc1ccccc1)c1csc(Nc2ccc(C(F)(F)F)cn2)n1 (configuration not stated),/,/,-3,-53*,21µM*,21µM*
O=C(CCC1N=C2c3ccccc3N=C(SCc3ccccc3F)N2C1=O)NCc1ccc(F)cc1 (configuration not stated),/,/,-3,/,?,26µM*
CCCN(CC(=O)Nc1cccc(Br)c1)CC(=O)Nc1ccc(F)c(F)c1F,?,?,-3,-92*,?,?
CCc1noc(C)c1C(=O)Nc1nc2c(C)cc(C)cc2s1,/,/,-4,?,?,?
CC(=O)C(C(C)=O)=C1SCCCS1,/,/,6,/,/,/
CCNC12CC3CC(CC(C3)C1)C2,/,/,3,/,/,/
Cc1c(Cl)cccc1NC(=S)NCCc1ccc(C(F)(F)F)cc1,?,2.5µM*,-2,-102*,?,16µM*
Cc1cc(Cl)c2c([N+](=O)[O-])c(O)ccc2n1,/,/,6,/,/,/
Cc1cc(C)n(-c2nc(SCC(=O)Nc3nccs3)c3c4c(sc3n2)COC(C)(C)C4)n1,?,?,-3,0,?,23µM*
CCn1cnc2c1c(=O)n(CC(=O)Nc1c(C)cc(C)cc1C)c(=O)n2Cc1ccccc1,/,/,1,/,/,/
Cc1ccc(NC(=O)c2ccc3ncsc3c2)cc1S(=O)(=O)N(C)C,7.1µM*,7.9µM*,/,/,/,/
COc1ccc(C2CC(c3cccs3)=NN2C(=O)c2ccccc2)cc1OC (configuration not stated),1%,21%,-7,-23,1%,-22%
S=C1NC[C@H](Cc2ccccc2)N1CCc1cccc2ccccc12,5.6µM*,1µM*,0,-6,-12%,?
Cc1cc(CN2CCN(CCC#N)CC2)c(O)c(C2(C)CCCCC2)c1,2%,4%,8,-2,16µM*,21µM*
CCN(CC)CCCNC(=O)c1ccc(OCC(=O)Nc2ccccc2C(F)(F)F)c(OC)c1,10%,5%,-1,-62*,?,?
O=c1c2cc(Br)ccc2[nH]c(=S)n1Cc1cccnc1,?,1.1µM*,4,85,-22%,-14%
CCNc1c(NC(=O)Nc2cccc(Cl)c2)c(=O)oc2ccccc12,/,/,12,/,/,/
SMILES,Gal4-VP16 FLuc,RORgamma inh,LDHA block,IL1B secr inh,TDP1 cell CPT,TDP1 cell noCPT
NCCCCN1CCCCC1,/,/,-4,/,/,/
Cc1nc2c3ccccc3nc(NNC(=O)CCC(=O)N3CCN(c4ccccc4)CC3)n2n1,3%,0%,-11,8,?,?
CCCC(=O)Nc1cccc(-c2cn3c(C)csc3n2)c1,/,/,3,/,-26%,?
CCc1ccc(C(CNC(=O)c2ccc3c(=O)n(-c4ccccc4F)c(=S)[nH]c3c2)N(C)C)cc1 (configuration not stated),?,?,-12,-82*,?,23µM*
O=C(Nc1ccc(-c2cc(C(F)(F)F)nn2-c2ccccc2)cc1)c1cccc(F)c1,/,/,-2,/,?,5.2µM*
Cc1sc(NC(=O)c2ccc(OCC(C)C)cc2)c(C(N)=O)c1-c1ccc(Cl)cc1Cl,6%,10%,-4,-17,9.2µM*,7.3µM*
Cc1ccc(NC(=O)CN(C)C(=O)c2sc3cc(Cl)ccc3c2Cl)cc1,/,/,-6,5,-16%,-20%
COc1ccc(C)cc1NC(=O)N1CCN(c2cc(-c3noc(C)n3)ccc2C)CC1,/,/,-2,/,?,23µM*
C=C1CCN([C@H](C(=O)O)C(C)C)S(=O)(=O)c2ccccc21,/,/,-4,16,3%,8%
O=C1Cc2ccccc2C(c2ccc(Cl)cc2Cl)N1 (configuration not stated),4%,5%,0,52,-21%,-12%
COc1ccc(-c2cc(C(=O)Nc3c(C)n(C)n(-c4ccccc4)c3=O)c3ccccc3n2)cc1OC,-11%,3%,-4,3,?,15µM*
COc1ccc(-c2cn3nc(N4CCCC(C(=O)NCCc5cccs5)C4)sc3n2)cc1 (configuration not stated),/,/,13,/,/,/
COc1ccc([N+](=O)[O-])cc1/C=N/NC(=O)CNC(=O)c1cccc(F)c1,?,10µM*,6,47,-89%,?
COc1cc(OC)cc(C(=O)Nc2ccc3nc(N4CCCCC4)cc(C)c3c2)c1,/,/,-1,/,15µM*,16µM*
C/C(=N\NC(=O)CN(c1ccccc1)S(C)(=O)=O)c1ccccc1O,3.5µM*,0.71µM*,-1,112,?,?
CCCCOc1ccc(N(CC(=O)NCc2ccccc2)C(=O)c2csnn2)cc1,19%,38%,-5,-9,?,16µM*
Cc1nn(-c2ccccc2)c2nc(C3CC3)cc(C(=O)NCc3ccccc3Cl)c12,/,/,-6,/,?,23µM*
COc1ccc2cc(CN(CCc3ccccc3)Cc3nnnn3Cc3ccco3)c(=O)[nH]c2c1,0%,9%,1,-25,?,16µM*
CN(CC(=O)Nc1cccc(C(F)(F)F)c1)C1CCc2ccccc21 (configuration not stated),/,/,12,/,/,/
O=C(Cc1cccs1)N(CC1CCCO1)C1(C(=O)NC2CCCC2)CCCCC1 (configuration not stated),13%,19%,0,-18,?,16µM*
CCOC(=O)c1ccc(NC(=O)c2c(NCc3cc(OC)ccc3OC)sc3c2CCC3)cc1,/,/,-1,/,16µM*,?
Fc1ccccc1N1CCN(c2ncnc3[nH]ncc23)CC1,4%,?,-7,-14,15µM*,?
COc1ccc(CNC(=O)c2c(O)c3ccccc3n(C)c2=O)cc1,-6%,-24%,-1,-12,6%,-6%
